Assay outcomes as filed in PubChem BioAssay.
H9c2 protect: cardioprotection against H2O2-induced cell death, primary screen, uHTS, H9c2 cells, ATPLite luminescence | protection from H2O2 cell death, % at 20 µM | AID 588492, 2011 | hit rate 0.63% among 360,000 | H9c2 cardiomyocytes, H2O2 injury protection, 2 h;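 active means compounds giving at least 50% protection of heart cells from peroxide-induced death in the single-dose screen, raw or plate-pattern-corrected value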;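 further: 0% = DMSO wells with peroxide and 100% = DMSO wells without peroxide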
AI-2 QS modul: Vibrio harveyi AI-2 quorum sensing modulators, primary screen, JMH597 strain, luminescence/OD600 ratio | hit rate 0.4% among 300,000 | Vibrio harveyi JMH597 AI-2 luminescence/OD600 ratio, 9 h; active compounds read low; strain lacks LuxN and CqsS sensors; 0 = neutral-control median | activity change, % at 7.5 µM | AID 2094, 2009; in the data active means activity change below about -75%, passing the limit was not always enough;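 further: luminescence divided by OD600 gain over 9 h not by final OD600 alone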
AHR act: AHR activators, primary screen, cell-based, luminescence, luciferase reporter, human | Aryl hydrocarbon receptor (Homo sapiens), P35869 | AHR-responsive luciferase reporter cells | activation, % at 5 µM | hit rate 2.5% among 320,000; in the data active means activation above about 47%;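 further: 0% = vehicle wells and 100% = reference agonist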
GRIN3A LBD mod: binders of NR3A ligand-binding domain, primary screen, biophysical, differential scanning fluorimetry, uHTS. Glutamate receptor ionotropic, NMDA 3A (GRIN3A) ligand-binding domain. NR3A LBD differential scanning fluorimetry, Tm shift; 0% = protein alone, 100% = glycine-bound protein. Tm shift relative to glycine control, % at 25 µM. hit rate 2.5% among 340,000. AID 1259313, 2017;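 active means melting temperature shift of at least 10% of the positive control shift, at one fixed dose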
NTR1 agonist: agonists of human NTR1, primary screen, imaging, U2OS cells, beta-arrestin-GFP, high content; Neurotensin receptor type 1 (Homo sapiens), P30989; NTR1-U2OS beta-arrestin-GFP spot imaging, agonist mode; activation, % at 20 µM; hit rate 0.17% among 330,000; AID 493036, 2011;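 active means activation at or above 40% of the spot to cytoplasm intensity ratio, with at least 20 cells analyzed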;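 further: 0% = DMSO without peptide and 100% = 100 nM NTR1 peptide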
Target sequence (P30989 whole entry, looked up): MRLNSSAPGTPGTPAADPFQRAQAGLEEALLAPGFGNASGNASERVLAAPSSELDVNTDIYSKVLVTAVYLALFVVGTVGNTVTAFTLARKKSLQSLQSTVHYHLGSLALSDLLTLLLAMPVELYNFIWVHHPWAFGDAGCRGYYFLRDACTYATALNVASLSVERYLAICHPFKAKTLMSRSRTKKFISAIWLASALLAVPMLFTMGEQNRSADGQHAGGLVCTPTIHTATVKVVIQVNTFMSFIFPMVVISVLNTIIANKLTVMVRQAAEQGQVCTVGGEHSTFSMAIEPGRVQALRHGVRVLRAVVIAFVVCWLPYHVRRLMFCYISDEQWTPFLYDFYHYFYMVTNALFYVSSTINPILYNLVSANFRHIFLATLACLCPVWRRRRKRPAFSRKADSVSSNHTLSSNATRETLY
SUMO Mot1 rescue: yeast Mot1-301 growth rescue at high temperature, primary screen, SUMOylation pathway inhibitor project, S. cerevisiae, ATP luminescence, 38.5C; growth rescue, % at 18.8 µM; S. cerevisiae Mot1-301 growth rescue; percent above DMSO median, 100 means doubled; hit rate 1% among 320,000;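 active means every valid replicate shows activation above 250% relative to neutral control wells; inactive means the rest, any valid replicate at or below 250%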;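 further: OY570 slx delta 5 strain wells were the positive control but not used for scaling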
Mot1 SUMO dose: growth restoration of Mot1-301 yeast on galactose, dose response, SUMO pathway inhibitor project, whole organism, S. cerevisiae, ATP luminescence, cherry-picked samples; shares compounds with SUMO Mot1 rescue; S. cerevisiae Mot1-301 galactose growth, 24 h; -100 = growth of slx-deleted rescue strain; growth activity, percent, % at 42 µM; 2,300 tested, under 10 active;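 active means Signal drops as the depositor expects, and the fitted half-maximal dose is no more than ten times the top valid tested dose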;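 further: more negative values mean stronger growth rescue toward the control strain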
* = called active by the depositor; · = no result given; + = active, no number; [ ] = remark or other dose. A selection: hits, their analogues and other compounds. The true share with any hit is near 6.2%.

SMILES	H9c2 protect	AI-2 QS modul	AHR act	GRIN3A LBD mod	NTR1 agonist	SUMO Mot1 rescue	Mot1 SUMO dose
O=C(O)CN1C(=O)NC2(CCOc3ccccc32)C1=O (stereo not given)	0	23	1	0	0	6	·
Cc1cccc(CSc2ccc(-c3ccco3)nn2)c1	-4	-70	-7	6	0	668*	0
Cc1cc(F)cc(-c2cc(C(=O)NCc3ccccn3)[nH]n2)c1	0	·	·	·	·	·	·
Cc1ccc(-c2nc(-c3cccnc3)sc2CC(=O)O)cc1	0	24	-1	1	2	885*	0
COC(=O)Nc1ccc(S(=O)(=O)N2CCCC(C(=O)NC3CCS(=O)(=O)C3)C2)cc1 (stereo not given)	14	28	0	-1	0	387*	0
COc1ccc(Cc2nnc(NCCO)[nH]c2=O)cc1	4	33	0	1	0	446*	0
O=S(=O)(Cc1ccccc1)N1CCN(c2ccccc2)CC1	-5	24	9	1	·	583*	0
CCc1ccc2[nH]c(=O)c(C(c3nnnn3Cc3ccccc3)N3CCOCC3)cc2c1 (stereo not given)	4	6	11	0	0	478*	0
CSc1cccc(N2C(=O)C3CCCN3C2=S)c1 (stereo not given)	-3	19	0	4	0	802*	1
COc1ccc(CN2C(=O)C(CC(=O)NC3CCCC3)CC(C(=O)N3CCOCC3)=C2C)cc1 (stereo not given)	0	·	·	·	·	·	·
COc1cc(C(=O)N2CCCC(c3cc(C(=O)NCc4ccc(F)cc4)no3)C2)cc(OC)c1C (stereo not given)	-12	·	·	·	·	·	·
N#Cc1ccc(C(=O)N2CCCCC2c2cc(C(=O)Nc3ccccc3Cl)no2)cc1 (stereo not given)	-6	·	·	·	·	·	·
S=c1[nH]c2ccccc2n2cccc12	9	10	14	0	2	54	·
CCOC(=O)C1C(C(=O)OC)=C(C(=O)OC)c2ccccc2N1S(=O)(=O)C(F)(F)F (stereo not given)	8	·	·	0	2	·	·
CCCCNC(=O)C1(C)CCN1C(=O)Cc1cccc2ccccc12 (stereo not given)	8	·	·	·	·	·	·
OCCCn1c(CCNc2nc(-c3ccc(Cl)cc3)cs2)nc2cc(C(F)(F)F)ccc21	-5	15	41	6	3	23	·
Cc1cccc(C(=O)NCC(=O)NC2CCC(C)CC2)c1 (stereo not given)	-1	12	-2	0	1	6	·
c1ccc(Cn2nnnc2C(c2ccccc2)N2CCN(c3nc4ccccc4s3)CC2)cc1 (stereo not given)	2	19	1	0	1	15	·
Cc1cc(-c2ccc(S(=O)(=O)N3CCN(c4cccc(C)c4C)CC3)s2)on1	-10	8	0	3	0	-16	·
CCOc1ccc(NC(=O)CC2C(=O)N(c3ccccc3)C(=S)N2Cc2ccccn2)cc1 (stereo not given)	20	3	8	-1	-1	+	0
CCOC(=O)c1c(C)[nH]c2c1cc(O)c1ccccc12	11	20	12	-10	2	769*	-1
Cc1cc(C)n2c(SCC(O)=C(C#N)c3nc4ccccc4[nH]3)nnc2n1	10	·	·	-2	·	·	·
Cc1ccc(-n2c(-c3ccco3)nc3c(cnn3-c3ccc(C)cc3)c2=O)cc1	-12	-3	-1	0	8	734*	0
O=C(COc1coc(CN2CCCc3ccccc32)cc1=O)Nc1cccc([N+](=O)[O-])c1	-12	16	-5	-2	0	0	·
COc1ccc(CC(=O)Nc2ccc(S(=O)(=O)Nc3cc(C)nc(C)n3)cc2)cc1OC	3	·	·	·	·	·	·
SMILES	H9c2 protect	AI-2 QS modul	AHR act	GRIN3A LBD mod	NTR1 agonist	SUMO Mot1 rescue	Mot1 SUMO dose
COC(=O)c1ccccc1N(C)S(C)(=O)=O	-7	1	-2	-1	-1	563*	0
CCN(CC)CCCNC(=O)C1c2ccccc2C(=O)N(CCOC)C1c1ccc(F)cc1 (stereo not given)	-2	11	1	2	5	691*	0[21 µM]
CCOC(=O)C(C)(C)Sc1nc2c(cnn2-c2ccc(C)cc2)c(=O)[nH]1	-7	8	-3	2	0	373*	1
COC(=O)C1C2C=CC3(CN(CCc4ccccc4)C(=O)C13)O2 (stereo not given)	6	15	3	0	-3	429*	0[21 µM]
CCCCc1ccc(NC(=S)NCc2cccs2)cc1	-20	-17	0	11*	6	573*	-1
CCc1noc(C)c1C(=O)N1CCSC1=Nc1cccc(Cl)c1C	-4	17	3	-7	2	-16	·
CCC1(c2ccccc2)NC(=O)N(CC(=O)Nc2ccc(S(=O)(=O)NC3=NCCCCC3)cc2)C1=O (stereo not given)	-4	30	0	1	0	9	·
NC(c1csc(Nc2nccc(C(F)(F)F)n2)n1)C1CCCCC1 (stereo not given)	-4	·	·	·	·	·	·
C[C@H](CO)N1C[C@H](C)[C@@H](CN(C)S(=O)(=O)c2ccccc2)Oc2c(NC(=O)Nc3ccc4c(c3)OCO4)cccc2C1=O	16	·	2	2	6	-5	·
CC(=O)Nc1ccc(S(=O)(=O)N(C)CC(=O)Nc2ccc(Br)cc2F)cc1	0	13	10	1	0	513*	0
Cc1ccn(CC(=O)N2CCCC(C(=O)c3cccc4ccccc34)C2)n1 (stereo not given)	-9	4	5	-2	0	287	·
COc1ccccc1NC(=O)COC(=O)c1cc2ccccc2cc1O	-5	·	6	0	7	17	·
Cc1ccc(C)c(OCC(O)CN2CCN(CCN3C(=O)c4cccc5cccc(c45)C3=O)CC2)c1 (stereo not given)	3	1	-8	-5	3	23	·
CC(C)N=C(NS(=O)(=O)NC(=O)c1ccccc1)c1ccccc1	6	27	5	-1	1	456*	0
